The values below come from PubChem BioAssay (NCATS).

Active and inactive are the calls of the source. No rule for the calls is given here.
Potency is read from the fitted curve at half-maximal effect.

For the test, the system named is HIV-1 nucleocapsid protein NCp7 (binding to TG oligonucleotide). As to the kind of experiment: HIV Nucleocapsid (AID 346).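 Also: potency is for inhibitors that block NC binding and lower polarization.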 Particulars: HIV-1 NC / fluorescein-TGTGTGTG probe, fluorescence polarization. In outline: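 NCp7 100 nM + fluorescein TG4xF 10 nM; Hepes pH 7.5/250mM NaCl/1uM ZnCl2/0.004% PEG 20000; 1 hr RT; FP, 45 s exposure; oligo-only wells as negative control.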
Background: Fluorescence polarisation rises when a labelled molecule tumbles more slowly, as on binding a larger partner.
`COc1ncc2nc(-c3cc(F)cc(F)c3)c(=O)n(-c3ccccc3)c2n1`: the Potency is > 20 µM (inactive).

In the case of `CN(C)C(=O)c1ccc(-c2ccc3ncnc(NCc4cccnc4)c3c2)cc1`, the Potency is > 20 µM (inactive).

In the case of `Cc1ccccc1-c1cc(NCc2ccccc2)ncn1`, the Potency was > 20 µM (inactive).

Regarding `O=C(c1csnn1)N1CCC2(CCCN(C(c3ccccc3)c3ccccc3)C2)CC1`, the Potency is > 20 µM (inactive).

Take `O=C(Oc1ccccc1)N1CCC2(CCCN(c3ccncc3)C2)CC1`: the Potency is > 20 µM (inactive).

Take `O=c1c(CCc2ccccc2)nc2cnc(N3CCNCC3)nc2n1-c1ccccc1`: the Potency was > 20 µM (inactive).

For `c1cncc(-c2cncnc2NC2CCNCC2)c1`, the Potency is > 20 µM (inactive).

With `COc1ccc(-n2c(=O)c(CCc3ccccc3)nc3cnc(N(C)C)nc32)cc1`, the Potency was > 20 µM (inactive).

As to `COCCn1c(=O)c(CCc2ccccc2)nc2cnc(Oc3ccc(OC)cc3)nc21`, the Potency is > 20 µM (inactive).

`O=c1c(-c2ccccc2)nc2cncnc2n1Cc1ccc(F)cc1`: the Potency was > 20 µM (inactive).

Turning to `COc1ccccc1CNc1nc(-c2ccoc2)nc2ccccc12`, the Potency was > 20 µM (inactive).

Consider `COc1ccccc1CN1CCCC2(CCN(C(=O)c3cnccn3)CC2)C1`, for which the Potency was > 20 µM (inactive).

For `Cn1cccc1C(=O)N1CCC[C@@]2(CCN(C(=O)Nc3cccc(C#N)c3)C2)C1`, the Potency was > 20 µM (inactive).

Consider `COCC(=O)N1CCC2(CC1)CN(Cc1nccs1)C2`, for which the Potency is > 20 µM (inactive).

For `N#Cc1cccc(-c2nc3cnc(N4CCOCC4)nc3n(Cc3ccc(F)cc3)c2=O)c1`, the Potency is > 20 µM (inactive).

Turning to `COc1ccc2[nH]cc(CCNc3cc(-c4ccccc4Cl)ncn3)c2c1`, the Potency was > 20 µM (inactive).

In the case of `CC(=O)N1CCC2(CCCN(Cc3ccc(C#N)cc3)C2)CC1`, the Potency was > 20 µM (inactive).

On to `COc1ccc(Oc2ncc3nc(-c4cccs4)c(=O)n(Cc4cccs4)c3n2)cc1`, for which the Potency is > 20 µM (inactive).

As to `COc1cccc(Cn2c(=O)cnc3cnc(N4CCOCC4)nc32)c1`, the Potency is > 20 µM (inactive).

Regarding `COc1ncc2nc(-c3ccc(F)cc3)c(=O)n(C)c2n1`, the Potency is > 20 µM (inactive).

Turning to `Cc1nc2cnc(N3CCN(C)CC3)nc2n(CCc2ccccc2)c1=O`, the Potency is > 20 µM (inactive).

In the case of `c1nc(N2CCOCC2)c2cc(-c3ccoc3)ccc2n1`, the Potency is > 20 µM (inactive).

Consider `CC(=O)N1CCC2(CC1)CCN(c1cccc(-c3ccccc3)c1)CC2`, for which the Potency was > 20 µM (inactive).

As to `O=C(c1ccco1)N1CCC2(CC1)CCN(c1ccncc1)CC2`, the Potency is > 20 µM (inactive).

Consider `COc1ccc(Oc2ncc3nc(CCc4ccccc4)c(=O)n(C[C@H]4CCCO4)c3n2)cc1`, for which the Potency is > 20 µM (inactive).

Turning to `COCCNc1ccnc(-c2ccccc2C)n1`, the Potency is > 20 µM (inactive).

As for `COCCn1c(=O)c(-c2cc(F)cc(F)c2)nc2cnc(Oc3cccc(Cl)c3)nc21`, the Potency was > 20 µM (inactive).

For the molecule `COc1ccc(Oc2ncc3nc(-c4ccccc4)c(=O)n(CCC#N)c3n2)cc1`, the Potency was > 20 µM (inactive).

Turning to `COc1ccc2[nH]cc(CCNc3nc(-c4ccoc4)nc4ccccc34)c2c1`, the Potency was > 20 µM (inactive).

Consider `CC(=O)NCCNc1ncnc2ccc(-c3ccccc3Cl)cc12`, for which the Potency is > 20 µM (inactive).

In the case of `Cn1c(=O)c(-c2ccc(Cl)cc2)nc2cnc(Oc3ccccc3)nc21`, the Potency is > 20 µM (inactive).

For `Cc1noc(C)c1C(=O)N1CCC[C@@]2(CCN(Cc3ccccc3)C2)C1`, the Potency is > 20 µM (inactive).

For the molecule `O=C(c1cc(C(F)(F)F)cc(C(F)(F)F)c1)N1CCC[C@@]2(CCN(Cc3ccncc3)C2)C1`, the Potency was > 20 µM (inactive).

As for `O=c1c(-c2ccccc2)nc2cncnc2n1C1CC1`, the Potency was > 20 µM (inactive).

With `O=c1c(-c2ccccc2)nc2cncnc2n1Cc1ccccc1`, the Potency is > 20 µM (inactive).

In the case of `CN1CCN(c2cc(-c3ccccc3Cl)ncn2)CC1`, the Potency is > 20 µM (inactive).

For `COc1ccc2[nH]cc(CCNc3ccnc(-c4ccoc4)n3)c2c1`, the Potency was > 20 µM (inactive).

Turning to `Cn1c(=O)c(-c2ccc(F)cc2)nc2cnc(N3CCOCC3)nc21`, the Potency is > 20 µM (inactive).

Consider `COc1ccc(Oc2ncc3nc(-c4ccccc4)c(=O)n(C4CC4)c3n2)cc1`, for which the Potency is > 20 µM (inactive).

For the molecule `O=C(c1cccc(F)c1)N1CCC2(CCN(Cc3ccncc3)CC2)CC1`, the Potency was > 20 µM (inactive).
